We go through seven compounds from PubChem BioAssay (Tox21).

Assay [1] can be described thus: qHTS assay to identify small molecule agonists of the hypoxia (HIF-1) signaling pathway (AID 1224846; active = well fitted activation curve with a large enough effect in the signal ratio in the repeat runs, not every such curve was filed as active; the % refers to the signal ratio). The method, boiled down:
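Reporter induction in HRE-bla ME-180 cells is taken as agonism: cells sit 5 hrs after plating, receive compounds or DMSO only, incubate 17 hrs at 37C under 5% CO2, and are loaded with CCF4-AM for beta-lactamase FRET measurement.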
Background: qHTS replaces the single test concentration by a dilution series.

The nature of assay [2]: qHTS assay to identify small molecule agonists of H2AX - cell viability counter screen (AID 1224847; calls by dose curve; also: nearly all actives have a fitted effect of over 30% in size; also: potency is read from the fitted curve at half-maximal effect). The method, boiled down: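 Cells plated first: CHO-K1, 1000 per well in 10% FBS medium, incubated overnight at 37C. Then 15-point compound titration added (final DMSO 0.76%) for 3 hr. Finally CellTiter-Glo added and luminescence read.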
A short description of assay [3]: qHTS assay to identify small molecule antagonists of the estrogen related receptor (ERR) signaling pathway from Tox21 library (AID 1224848). Also: nearly all actives have a fitted effect of over 50% in size. Also: potency is read from the fitted curve at half-maximal effect. The method, boiled down:
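Luciferase luminescence (ONE-Glo, 30 min room temperature) was the read-out. Cells of the NTP-supplied ERR line, 2,000 per well, were given 6 h at 37 C before compound addition in DMSO and 18 h exposure at 37 C.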

Assay [4] in a line: qHTS assay to identify small molecule agonists of the estrogen related receptor (ERR) signaling pathway from Tox21 library (AID 1224849; calls by dose curve; also: nearly all actives have a fitted effect of over 15% in size). To be noted: ERR reporter cell line, ONE-Glo luciferase, 18 h; at 92.4 µM (top of the series) unless noted. The procedure, abridged:
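Tox21 compounds tested for ERR agonism in an NTP reporter cell line: 18 h treatment at 37 C, then ONE-Glo luminescence.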

Assay [5] is described as follows: qHTS RealTime-Glo MT Cell Viability Assay in HepG2 cells - 24 hour (AID 1224867). Also: nearly all actives have a fitted effect of over 50% in size. The method, boiled down:
(§1)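 qHTS, HepG2, 600 cells/well, RealTime-Glo (NanoLuc + prosubstrate) added with cells; 5 h preincubation; DMSO compound addition; 37 C; luminescence at 0/8/16/24/32/40 h.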

Assay [6] is described as follows: A CellTox Green Cytotoxicity Assay to monitor cytotoxicity in HEK293 cells - 0 hour (AID 1224869). Also: nearly all actives have a fitted effect of over 50% in size. The method, boiled down:
(§2)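 Tox21 screen in HEK293: membrane-impermeant cyanine dye fluoresces on binding dead-cell DNA; compound pinned 5 h post-seeding, plates held at 37 C, signal read repeatedly through 40 h.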

Assay [7] in a line: qHTS RealTime-Glo MT Cell Viability Assay in HepG2 cells - 40 hour (AID 1224870). Also: nearly all actives have a fitted effect of over 50% in size. The method, boiled down:
(§3)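 Real-time viability: cells seeded at 600 per well together with NanoLuc and cell-permeant prosubstrate, compounds added after 5 h incubation. Luminescence tracked at 0, 8, 16, 24, 32 and 40 h of exposure.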

Assay [8] can be described thus: A CellTox Green Cytotoxicity Assay to monitor cytotoxicity in HEK293 cells - 40 hour (AID 1224871). Also: nearly all actives have a fitted effect of over 45% in size. The method, boiled down:
as §2

Assay [9] is described as follows: A CellTox Green Cytotoxicity Assay to monitor cytotoxicity in HEK293 cells - 24 hour (AID 1224875). Also: nearly all actives have a fitted effect of over 45% in size. The method, boiled down: as §2
Assay [10] can be described thus: A CellTox Green Cytotoxicity Assay to monitor cytotoxicity in HepG2 cells - 16 hour (AID 1224876). Also: nearly all actives have a fitted effect of over 45% in size. The procedure, abridged: (§4)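 Measurements at 0, 8, 16, 24, 32 and 40 h of treatment captured CellTox Green fluorescence in HepG2 cells that had been co-plated with reagent and preincubated 5 h at 37 C/5% CO2.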
The nature of assay [11]: qHTS RealTime-Glo MT Cell Viability Assay in HepG2 cells - 32 hour (AID 1224877). Also: nearly all actives have a fitted effect of over 55% in size. The procedure, abridged:
as §1

Assay [12] is described as follows: A CellTox Green Cytotoxicity Assay to monitor cytotoxicity in HepG2 cells - 24 hour (AID 1224878). Also: nearly all actives have a fitted effect of over 45% in size. The procedure, abridged:
as §4

Assay [13] in a line: qHTS RealTime-Glo MT Cell Viability Assay in HEK293 cells - 0 hour (AID 1224880). The procedure, abridged:
(§5)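 HEK293 + NanoLuc + prosubstrate, 600 cells/well; 5 h, 37 C/5% CO2; compound 23 nL in DMSO by pintool; 37 C; luminescence read at 0, 8, 16, 24, 32 and 40 h time points.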

The nature of assay [14]: A CellTox Green Cytotoxicity Assay to monitor cytotoxicity in HepG2 cells - 0 hour (AID 1224882). Also: nearly all actives have a fitted effect of over 35% in size. The method, boiled down:
as §4

Assay [15] is described as follows: qHTS RealTime-Glo MT Cell Viability Assay in HEK293 cells - 32 hour (AID 1224868). Also: nearly all actives have a fitted effect of over 50% in size. Also: potency is read from the fitted curve at half-maximal effect. The method, boiled down:
(§6)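 Assay medium contained NanoLuc luciferase plus cell-permeant prosubstrate, added with HEK293 cells at 600 cells/well. After 5 h at 37 C/5% CO2 compounds were added; plates stayed at 37 C for 40 h with serial luminescence reads.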

Assay [16] is described as follows: qHTS RealTime-Glo MT Cell Viability Assay in HEK293 cells - 16 hour (AID 1224872). Also: nearly all actives have a fitted effect of over 50% in size. Also: potency is read from the fitted curve at half-maximal effect. The method, boiled down: as §6
The nature of assay [17]: A CellTox Green Cytotoxicity Assay to monitor cytotoxicity in HepG2 cells - 40 hour (AID 1224879). Also: nearly all actives have a fitted effect of over 40% in size. Also: potency is read from the fitted curve at half-maximal effect. The procedure, abridged: as §4
A short description of assay [18]: qHTS RealTime-Glo MT Cell Viability Assay in HepG2 cells - 8 hour (AID 1224873). Also: nearly all actives have a fitted effect of over 55% in size. The method, boiled down:
as §3

A short description of assay [19]: qHTS RealTime-Glo MT Cell Viability Assay in HEK293 cells - 40 hour (AID 1224874). Also: nearly all actives have a fitted effect of over 50% in size. To be noted: RealTime-Glo luminescence; max response: hits give low values. The procedure, abridged: as §5
A short description of assay [20]: A CellTox Green Cytotoxicity Assay to monitor cytotoxicity in HEK293 cells - 32 hour (AID 1224881). Also: nearly all actives have a fitted effect of over 40% in size. The method, boiled down:
as §2

A number with no mark means an inactive call. Inconclusive results are not listed. The source made the active and inactive calls. Unless noted, calls follow the shape of the dose curve; as a rule, active = well fitted curve in the direction sought with a large enough effect in the repeat runs; inconclusive = weak or mixed curves; inactive = no such curve, though single readings can be large; an effect the other way counts as inactive or inconclusive.
% is scaled to controls: 0 for no effect and ±100 for the full control effect.

For the compound `COC(=O)N(C(=O)N1CO[C@@]2(C(=O)OC)Cc3cc(Cl)ccc3C2=N1)c1ccc(OC(F)(F)F)cc1`, the call in assay [1] was inactive. Also, the Potency result in [2], in assay [5], in [6], in assay [7], in [8] and in assay [9] was “inactive” throughout. For the same compound, the Potency entry in assay [10], in assay [11], in assay [12], in assay [13] and in assay [14] was “inactive” in each case. Also, the Potency in [3] was 8.35 µM (active). For the same compound, the activity change, positive = activation in [4] was -47.5%.

For the compound `CC(C)(C)C(O)/C(=C\c1ccc(Cl)cc1Cl)n1cncn1` (configuration not stated), the compound was classed as inactive in assay [1]. For the same compound, the Potency in assay [2] was 122 µM (active); in assay [3], 33 µM (active); in assay [15], 29.7 µM (active); in assay [16] it was 29.7 µM (active); in assay [17] it was 52.8 µM (active). Further, in assay [4], the activity change, positive = activation was -63.4%. For the same compound, the Potency result in [6], in [13] and in assay [14] was “inactive” throughout.

As to `CCCCOCN(C(=O)CCl)c1c(CC)cccc1CC`, in assay [1], the call was inactive. Further, the Potency was 101 µM (active) in [2] and 27.3 µM (active) in assay [3]. For the same compound, the activity change, positive = activation in assay [4] was -62.9%. Further, the Potency result in assay [15], in assay [6], in assay [7], in assay [16], in assay [18] and in assay [9] was “inactive” in each case. In addition, the Potency result in [10], in [12], in assay [13], in assay [20] and in [14] was “inactive” each time. Besides, the max response in assay [19] is -10.8%.

With `C=CCOC(N)=O`, the outcome in assay [1] was inactive. For the same compound, the Potency entry in assay [2], in [3], in [5], in [15], in assay [6] and in [7] was “inactive” in each case. The Potency result in assay [8], in assay [16], in assay [18], in assay [9], in assay [10] and in assay [11] was “inactive” each time. Moreover, the Potency result in assay [12], in [17], in [13], in assay [20] and in assay [14] was “inactive” throughout. For the same compound, in [4], the activity change, positive = activation was 2.68%. The max response in assay [19] was 0.832%.

Turning to `CCOP(=S)(OCC)SCS(=O)(=O)CC`, the call in assay [1] was inactive. Further, the Potency result in assay [2], in assay [3], in [5], in assay [6], in [7] and in assay [8] was “inactive” throughout. The Potency result in assay [18], in assay [9], in [10], in [12], in assay [17] and in assay [20] was “inactive” in each case. Further, in assay [14], the Potency result is “inactive”. For the same compound, the activity change, positive = activation in assay [4] was -5.31%.

In the case of `N#CCc1ccc(Cl)cc1`, the compound was classed as inactive in [1]. For the same compound, the Potency result in assay [2], in [3], in assay [5], in assay [15], in assay [6] and in assay [7] was “inactive” in each case. Further, the Potency entry in assay [8], in [16], in [18], in assay [9], in [11] and in assay [12] was “inactive” throughout. Besides, the Potency entry in assay [13], in assay [20] and in [14] was “inactive” throughout. For the same compound, the activity change, positive = activation in assay [4] is 1.98%. The max response in [19] is 1.31%.

Regarding `CCc1ccccc1C`, the outcome in assay [1] was inactive. Besides, the Potency entry in assay [2], in [3], in [5], in assay [15], in [7] and in [8] was “inactive” throughout. Besides, the Potency entry in [16], in assay [18], in assay [9], in assay [10], in assay [11] and in assay [12] was “inactive” in each case. The Potency result in assay [17], in assay [13], in assay [20] and in assay [14] was “inactive” each time. The activity change, positive = activation in [4] is 0.837%. Moreover, the max response in [19] was 0.859%.
